Records with an inconclusive call do not appear. Activity calls are given as the source filed them. The calls were made as follows: active = hit-call score of the fitted dose curve at least 0.9, where 1 is the maximum; inconclusive = response in the unintended direction; inactive = score below 0.9.

Sequence of Cellular tumor antigen p53 (Homo sapiens) (P04637 whole entry, looked up): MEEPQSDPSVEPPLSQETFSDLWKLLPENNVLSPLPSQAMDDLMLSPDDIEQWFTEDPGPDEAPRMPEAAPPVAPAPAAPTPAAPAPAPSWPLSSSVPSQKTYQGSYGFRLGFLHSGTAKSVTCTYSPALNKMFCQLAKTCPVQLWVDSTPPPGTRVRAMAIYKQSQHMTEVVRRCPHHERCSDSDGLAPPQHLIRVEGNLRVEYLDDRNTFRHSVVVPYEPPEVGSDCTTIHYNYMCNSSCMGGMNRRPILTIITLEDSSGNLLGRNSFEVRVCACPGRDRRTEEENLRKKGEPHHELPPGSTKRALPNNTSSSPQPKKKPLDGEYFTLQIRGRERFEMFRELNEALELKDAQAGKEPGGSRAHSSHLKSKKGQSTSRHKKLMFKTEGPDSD

Tested on in one assay: not listed separately
In words: TOX21_p53_BLA_p4_viability: Viability Assessment in the Tox21 HCT-116 p53 Agonism Beta-lactamase Assay, Phase 4 (AID 2283597).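 Also: hits lower the luminescence signal meaning cytotoxicity.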 The procedure, abridged:
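We seeded HCT116 p53 reporter cells at 4000/well and waited 5 h. We then added compounds in DMSO at a 217-fold dilution and incubated for 16 h. Viability was read as CellTiter-Glo luminescence after 30 min at RT.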
`CC(C)=CC(C)(C)C`: the compound was called inactive.

With `CCc1ccc(C(=O)C(C)CN2CCCCC2)cc1` (configuration not stated), the call was inactive.

On to `CCCCCC(C)N` (configuration not stated), for which the result was inactive.

As for `CC(C)(C)NCCO`, the outcome was inactive.

In the case of `Cc1ccnc2c1NC(=O)c1cccnc1N2C1CC1`, the compound was called inactive.

Consider `COc1ccc(C(=O)NCc2ccc(OCCN(C)C)cc2)cc1OC`, for which the outcome was inactive.

Regarding `Cl/C(=C\n1cncn1)c1ccc(Cl)cc1Cl`, the call was inactive.

As for `NNc1nnc(NN)c2ccccc12`, the compound was called inactive.

With `O=C1CC[C@H](C(=O)N2CCCCC2)N1`, the call was inactive.

As for `Nc1nc(-c2ccc([N+](=O)[O-])cc2)cs1`, the compound was classed as inactive.

`COc1cc(S(C)=O)ccc1-c1nc2ncccc2[nH]1` (configuration not stated): the call was inactive.

For `CC(C)(C)NSc1nc2ccccc2s1`, the compound was called inactive.

On to `O=CC1CC=CCC1` (configuration not stated), for which the call was inactive.

As to `Nc1ccc2cc(S(=O)(=O)O)ccc2c1`, the call was inactive.

On to `C=CCCCC`, for which the result was inactive.

Turning to `O=C(O)CCNC(=O)c1ccc(N=Nc2ccc(O)c(C(=O)O)c2)cc1`, the compound was classed as inactive.

`CCC(CO)(CO)[N+](=O)[O-]`: the outcome was inactive.

Consider `CCN1CCc2nc(N)oc2CC1`, for which the result was inactive.

In the case of `CN(CC(=O)N1CCOCC1)Cc1c(Cl)cccc1NC(=O)c1ccccc1`, the call was inactive.

Regarding `CCc1ccc(CC)cc1`, the compound was classed as inactive.

Consider `C[C@@H]1CC[C@@]2(OC1)O[C@H]1C[C@H]3[C@@H]4CC[C@H]5C[C@@H](O)CC[C@]5(C)[C@H]4CC(=O)[C@]3(C)[C@H]1[C@@H]2C`, for which the call was inactive.

For the compound `COc1ccc(C=NNC(=O)c2ccncc2)c(C(=O)O)c1OC`, the result was inactive.

For the compound `NC(=O)c1cn(Cc2c(F)cccc2F)nn1`, the compound was classed as inactive.

As to `c1cc2c3c(c1)ccc1cccc(c13)C2`, the outcome was inactive.

In the case of `CC(=O)NC(=O)c1ccccc1O`, the result was inactive.

Consider `CC/C=C(\C(=O)N[C@@H]1C(=O)N2C(C(=O)OCOC(=O)C(C)(C)C)=C(COC(N)=O)CS[C@H]12)c1csc(N)n1`, for which the outcome was inactive.

With `C[C@@H](c1ncncc1F)[C@](O)(Cn1cncn1)c1ccc(F)cc1F`, the result was inactive.

`c1ccc2nccnc2c1`: the compound was called inactive.

On to `O=C1NC(=O)[C@H]2[C@@H]1[C@@H]1C=C[C@H]2C1`, for which the compound was classed as inactive.

With `CC(=O)OCC(=O)Nc1cc(C#N)cc(NC(=O)COC(C)=O)c1Cl`, the call was inactive.

Turning to `OC(CCCN1CCCCC1)(c1ccccc1)c1ccccc1`, the compound was classed as inactive.

Regarding `O=C(OC1C[C@@H]2CC3C[C@H](C1)N2CC3=O)c1c[nH]c2ccccc12` (some centres not stated), the call was inactive.

Consider `Cc1cc(NC(=O)C2=C(O)c3ccccc3S(=O)(=O)N2C)no1`, for which the compound was called inactive.

Regarding `CCN(CC)CCOC(=O)C1(c2ccccc2)CCCC1`, the compound was called inactive.

`CCOC(=O)[C@H](CCc1ccccc1)N[C@@H](C)C(=O)N1CC2(C[C@H]1C(=O)O)SCCS2`: the compound was classed as inactive.

Turning to `CN(C)CC[C@@H](c1ccc(Cl)cc1)c1ccccn1`, the call was inactive.

For the compound `CCc1cccc(C)c1`, the compound was called inactive.

For `O=C(O)c1ccc(O)cc1O`, the compound was classed as inactive.

With `CCCCCCCCCCCCCCCCCl`, the compound was classed as inactive.

A further assay addresses Cellular tumor antigen p53 (Homo sapiens) (UniProt P04637). The experiment in a line: TOX21_p53_BLA_p5_ratio: Tox21 HCT-116 p53 Agonism Beta-lactamase Assay, Ratio, Phase 5 (AID 2283599). The procedure, abridged: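 HCT-116 p53-bla cells (4000/well) plated 5 h, dosed with compound (217-fold DMSO dilution) for 16 h at 37 C; CCF4-AM substrate 2 h at room temperature. Activity is the 460/530 nm emission ratio (405 nm excitation), fitted in gain-of-signal direction versus DMSO.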
`CC(C)=CC(C)(C)C`: the result was inactive.

For the compound `CCc1ccc(C(=O)C(C)CN2CCCCC2)cc1` (configuration not stated), the outcome was inactive.

With `CCCCCC(C)N` (configuration not stated), the result was inactive.

`Cc1ccnc2c1NC(=O)c1cccnc1N2C1CC1`: the outcome was inactive.

Consider `COc1ccc(C(=O)NCc2ccc(OCCN(C)C)cc2)cc1OC`, for which the outcome was inactive.

With `Cl/C(=C\n1cncn1)c1ccc(Cl)cc1Cl`, the outcome was inactive.

On to `NNc1nnc(NN)c2ccccc12`, for which the outcome was inactive.

On to `O=C1CC[C@H](C(=O)N2CCCCC2)N1`, for which the result was inactive.

Regarding `Nc1nc(-c2ccc([N+](=O)[O-])cc2)cs1`, the result was inactive.

Consider `COc1cc(S(C)=O)ccc1-c1nc2ncccc2[nH]1` (configuration not stated), for which the result was inactive.

For the compound `Nc1ccc2cc(S(=O)(=O)O)ccc2c1`, the result was inactive.

In the case of `O=C(O)CCNC(=O)c1ccc(N=Nc2ccc(O)c(C(=O)O)c2)cc1`, the result was inactive.

On to `CCN1CCc2nc(N)oc2CC1`, for which the result was inactive.

Regarding `CCc1ccc(CC)cc1`, the result was inactive.

On to `C[C@@H]1CC[C@@]2(OC1)O[C@H]1C[C@H]3[C@@H]4CC[C@H]5C[C@@H](O)CC[C@]5(C)[C@H]4CC(=O)[C@]3(C)[C@H]1[C@@H]2C`, for which the result was inactive.

For `COc1ccc(C=NNC(=O)c2ccncc2)c(C(=O)O)c1OC`, the result was inactive.

In the case of `c1cc2c3c(c1)ccc1cccc(c13)C2`, the result was inactive.

For `CC(=O)NC(=O)c1ccccc1O`, the result was inactive.

For the compound `c1ccc2nccnc2c1`, the result was inactive.

As to `O=C1NC(=O)[C@H]2[C@@H]1[C@@H]1C=C[C@H]2C1`, the outcome was inactive.

For the compound `Cc1cc(NC(=O)C2=C(O)c3ccccc3S(=O)(=O)N2C)no1`, the outcome was inactive.

Turning to `CCN(CC)CCOC(=O)C1(c2ccccc2)CCCC1`, the result was inactive.

For `CCOC(=O)[C@H](CCc1ccccc1)N[C@@H](C)C(=O)N1CC2(C[C@H]1C(=O)O)SCCS2`, the outcome was inactive.

Take `CN(C)CC[C@@H](c1ccc(Cl)cc1)c1ccccn1`: the outcome was inactive.

`CCc1cccc(C)c1`: the result was inactive.

Regarding `O=C(O)c1ccc(O)cc1O`, the outcome was inactive.

Turning to `CCCCCCCCCCCCCCCCCl`, the result was inactive.

Tested on in a further assay: not listed separately
In words: TOX21_p53_BLA_p5_viability: Viability Assessment in the Tox21 HCT-116 p53 Agonism Beta-lactamase Assay, Phase 5 (AID 2283600). The procedure, abridged: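 Compounds, pinned from DMSO at 217-fold dilution, were left on the cells for 16 h. The viability endpoint was ATP content measured by CellTiter-Glo luminescence, where falling signal reflects cytotoxicity.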
`CC(C)=CC(C)(C)C`: the compound was called inactive.

Regarding `CCc1ccc(C(=O)C(C)CN2CCCCC2)cc1` (configuration not stated), the outcome was inactive.

Consider `CCCCCC(C)N` (configuration not stated), for which the compound was classed as inactive.

On to `CC(C)(C)NCCO`, for which the outcome was inactive.

Turning to `Cc1ccnc2c1NC(=O)c1cccnc1N2C1CC1`, the call was inactive.

Take `Cl/C(=C\n1cncn1)c1ccc(Cl)cc1Cl`: the compound was classed as inactive.

Take `NNc1nnc(NN)c2ccccc12`: the result was inactive.

Regarding `O=C1CC[C@H](C(=O)N2CCCCC2)N1`, the compound was called inactive.

With `Nc1nc(-c2ccc([N+](=O)[O-])cc2)cs1`, the call was inactive.

Turning to `COc1cc(S(C)=O)ccc1-c1nc2ncccc2[nH]1` (configuration not stated), the compound was classed as inactive.

On to `CC(C)(C)NSc1nc2ccccc2s1`, for which the result was inactive.

As to `O=CC1CC=CCC1` (configuration not stated), the outcome was inactive.

In the case of `C=CCCCC`, the compound was classed as inactive.

Turning to `CCC(CO)(CO)[N+](=O)[O-]`, the compound was classed as inactive.

Consider `CCN1CCc2nc(N)oc2CC1`, for which the call was inactive.

For the compound `CN(CC(=O)N1CCOCC1)Cc1c(Cl)cccc1NC(=O)c1ccccc1`, the result was inactive.

For `CCc1ccc(CC)cc1`, the compound was classed as inactive.

Regarding `C[C@@H]1CC[C@@]2(OC1)O[C@H]1C[C@H]3[C@@H]4CC[C@H]5C[C@@H](O)CC[C@]5(C)[C@H]4CC(=O)[C@]3(C)[C@H]1[C@@H]2C`, the compound was called inactive.

Consider `COc1ccc(C=NNC(=O)c2ccncc2)c(C(=O)O)c1OC`, for which the call was inactive.

`NC(=O)c1cn(Cc2c(F)cccc2F)nn1`: the call was inactive.

Regarding `c1cc2c3c(c1)ccc1cccc(c13)C2`, the result was inactive.

Turning to `CC(=O)NC(=O)c1ccccc1O`, the outcome was inactive.

For the compound `CC/C=C(\C(=O)N[C@@H]1C(=O)N2C(C(=O)OCOC(=O)C(C)(C)C)=C(COC(N)=O)CS[C@H]12)c1csc(N)n1`, the call was inactive.

For `C[C@@H](c1ncncc1F)[C@](O)(Cn1cncn1)c1ccc(F)cc1F`, the compound was classed as inactive.

As for `c1ccc2nccnc2c1`, the result was inactive.

For the compound `O=C1NC(=O)[C@H]2[C@@H]1[C@@H]1C=C[C@H]2C1`, the result was inactive.

In the case of `CC(=O)OCC(=O)Nc1cc(C#N)cc(NC(=O)COC(C)=O)c1Cl`, the compound was called inactive.

In the case of `OC(CCCN1CCCCC1)(c1ccccc1)c1ccccc1`, the call was inactive.

On to `O=C(OC1C[C@@H]2CC3C[C@H](C1)N2CC3=O)c1c[nH]c2ccccc12` (some centres not stated), for which the compound was called inactive.

Regarding `Cc1cc(NC(=O)C2=C(O)c3ccccc3S(=O)(=O)N2C)no1`, the compound was called inactive.

As to `CCCCCCCCCCCCCCCCCl`, the compound was called inactive.
